{
  "source": "PubChem BioAssay AID1240",
  "about": "(Sanford-Burnham Center for Chemical Genomics, 2008)",
  "note": "Screen size: about 50,000 compounds; about 800 (1.6%) showed an effect of 50% or more. The sample holds strong results, similar compounds and a random draw of the others, so the mix is not that of the screen.",
  "data": [
    {"target": "Bcl-2-like protein 10 (Homo sapiens) (UniProt Q9HD36)", "sequence (Q9HD36 whole entry, looked up)": "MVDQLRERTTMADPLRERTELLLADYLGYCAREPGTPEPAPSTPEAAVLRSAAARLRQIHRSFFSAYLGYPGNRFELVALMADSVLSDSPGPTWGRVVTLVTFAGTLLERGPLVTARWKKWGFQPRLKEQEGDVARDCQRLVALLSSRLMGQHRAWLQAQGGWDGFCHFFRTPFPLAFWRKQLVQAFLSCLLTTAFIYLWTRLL", "assay": "TR3 peptide-Bcl-B binding displacers, biochemical primary FP assay, phenotype converters (AID 1240);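 note: 0% = Bcl-B with tracer peptide and DMSO and 100% = tracer peptide lacking Bcl-B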", "conditions": "GST-Bcl-B / FITC-TR3 peptide fluorescence polarization; stronger effect = higher value; compound at 3.75 mg/L", "units": {"displacement": "%"}, "values": [
      {"smiles": "CCNC(=O)C(=O)Nc1ccc(OCC)cc1", "displacement": 7.5},
      {"smiles": "C=CCNC(=O)C1CC(=O)N(c2ccc(C)cc2)C1", "note": "(configuration not stated)", "displacement": -7.4},
      {"smiles": "O=c1c2ccccc2nc(/C=C/c2ccc3c(c2)OCO3)n1-c1cccc2ccccc12", "displacement": 78.1},
      {"smiles": "CC(=O)NC1=NC(=O)/C(=C\\c2ccc(Cl)cc2)S1", "displacement": 133},
      {"smiles": "Cc1ccc(S(=O)(=O)NCCSCc2ccccc2Cl)cc1[N+](=O)[O-]", "displacement": -8.5},
      {"smiles": "O=C(Nc1ccc(O)c(-c2nc3ccccc3o2)c1)c1cc2ccccc2o1", "displacement": -10.8},
      {"smiles": "Cc1ccc(C2=N/C(=C\\c3ccccc3)C(=O)O2)cc1", "displacement": -7.3},
      {"smiles": "COc1cc(OC)cc(-c2nc3ccc(C)cc3c(=O)o2)c1", "displacement": -17.8},
      {"smiles": "O=C(Nc1ccc2c(c1)Cc1ccccc1-2)c1ccncc1", "displacement": -3.2},
      {"smiles": "Cc1ccccc1/[N+]([O-])=C/c1cccs1", "displacement": 0.1},
      {"smiles": "Cc1ccc(COc2c(Br)cc(/C=C(\\C#N)c3nn(-c4ccccc4)c(N)c3C#N)cc2Br)cc1", "displacement": 11.2},
      {"smiles": "COc1cccc(/C=C2\\SC(=S)N(C3CCCCC3)C2=O)c1O", "displacement": -3.3},
      {"smiles": "O=C1NC(=Nc2cccnc2)S/C1=C\\c1cccc(F)c1", "displacement": 146},
      {"smiles": "O=[N+]([O-])c1cccc(Cl)c1N1CCN(CCO)CC1", "displacement": 89.3},
      {"smiles": "Cc1cc(Nc2ccccc2)nn1C(=O)c1ccc(Cl)cc1", "displacement": -10.9},
      {"smiles": "N#C/C(=C/C=C/c1ccco1)C(=O)Nc1cccc(Br)c1", "displacement": 59.3},
      {"smiles": "O=C(c1cccc(I)c1)N1CCN(c2ccccn2)CC1", "displacement": 6.9},
      {"smiles": "CC(=O)NC1=NC(=O)/C(=C/c2ccc(C)cc2)S1", "displacement": 118},
      {"smiles": "CCOc1cc(/C=c2\\sc3nc4ccccc4n3c2=O)ccc1OCCOc1ccc(Br)cc1", "displacement": 19},
      {"smiles": "O=c1[nH]c(=O)n(-c2cccc(C(F)(F)F)c2)c(O)c1C=C1C=CC=N1", "displacement": 6.3},
      {"smiles": "Cc1nc2cc(-c3ccc(F)cc3)[nH]n2c(=O)c1C", "displacement": -7.3},
      {"smiles": "COc1ccc(CCNC(=O)c2c(Cl)ccc(Cl)c2OC)cc1OC", "displacement": 57},
      {"smiles": "C[C@@H]1O[C@@H](Nc2ccc(Cl)cc2[N+](=O)[O-])[C@H](O)[C@H](O)[C@H]1O", "displacement": 54.7},
      {"smiles": "O=C(/C=C/c1ccccc1)Nc1nnc(-c2ccccc2)s1", "displacement": 7.6},
      {"smiles": "CCOc1cc(/C=C2/SC(=S)N(C)C2=O)ccc1OC(=O)c1ccc(F)cc1", "displacement": 13.6},
      {"smiles": "COc1ccc(/C=C2\\C(=O)NC(=S)N(c3cccc(Br)c3)C2=O)c(OC)c1", "displacement": -0.7},
      {"smiles": "NC(=O)Cn1cc(/C=C2\\C(=O)NC(=O)N(Cc3ccccc3)C2=O)c2ccccc21", "displacement": 17},
      {"smiles": "CSc1ccccc1NC(=O)c1ccc([N+](=O)[O-])cc1", "displacement": 10.7},
      {"smiles": "COc1ccc(S(=O)(=O)N(CC(=O)Nc2ccc(C)c(C)c2)c2ccc(C)cc2)cc1OC", "displacement": 17.2},
      {"smiles": "CCOC(=O)COc1ccc2cc(-c3nc4ccccc4[nH]3)c(=O)oc2c1", "displacement": 7.3},
      {"smiles": "Cc1ccsc1/C=C1/SC(N2CCCC2)=NC1=O", "displacement": 1.4},
      {"smiles": "Cc1cc(C)c2oc(-c3ccc(NC(=O)c4cccc([N+](=O)[O-])c4C)cc3)nc2c1", "displacement": -3.8},
      {"smiles": "COc1ccc(Cl)cc1N(CC(=O)NCC(C)C)S(=O)(=O)c1ccc(C)c([N+](=O)[O-])c1", "displacement": 16.7},
      {"smiles": "CCCOc1ccc(Cl)cc1/C=C(/C#N)c1nc2ccc(C)cc2[nH]1", "displacement": 15.5},
      {"smiles": "O=C(/C=C/c1ccc(Cl)cc1)Nc1ccc(-c2nc3ccccc3o2)c(O)c1", "displacement": -0.3},
      {"smiles": "CCC(=O)Nc1nc(C23CC4CC(CC(C4)C2)C3)c(C)s1", "displacement": -2.7},
      {"smiles": "COc1cc(/C=C(\\C#N)c2nc3ccc(C)cc3[nH]2)cc(OC)c1OC(C)=O", "displacement": -4.6},
      {"smiles": "Cc1cc(C)c(/C(O)=C/c2nc3ccccc3oc2=O)c(C)c1", "displacement": 13.8},
      {"smiles": "COc1ccc(C2=N/C(=C\\N(C)C)C(=O)O2)cc1", "displacement": -9},
      {"smiles": "Cc1ccc(NS(=O)(=O)c2ccc([N+](=O)[O-])cc2)cc1", "displacement": 15.1},
      {"smiles": "COc1ccc(-c2ccc(/C=C3/C(=O)NC(=O)N(c4ccc(C)cc4)C3=O)o2)c([N+](=O)[O-])c1", "displacement": 83.5},
      {"smiles": "O=C1/C(=C/c2ccc(-c3ccc([N+](=O)[O-])cc3)o2)SC(=S)N1Cc1ccccc1", "displacement": 9.4},
      {"smiles": "NC1=NC(=O)/C(=C\\c2ccccc2Cl)S1", "displacement": 13.2},
      {"smiles": "CC(=O)C12CCCCC1CC1C3CC(C)[C@@]4(O)CC(O)CCC4(C)C3CCC12C", "note": "(some centres not stated)", "displacement": 0},
      {"smiles": "O=S(=O)(Nc1nc2ccccc2nc1Nc1ccccc1)c1ccccc1", "displacement": 16.9},
      {"smiles": "Cc1cc(N2C(=O)NC(=O)/C(=C\\c3ccc(N4CCOCC4)o3)C2=O)ccc1Br", "displacement": -33.9},
      {"smiles": "O=C(Nc1cccc(NC(=O)c2ccccc2Cl)c1)c1ccc(-c2ccc(Br)cc2)o1", "displacement": 57.3},
      {"smiles": "Cc1ccc(/C=C2\\SC(=S)N(CCC(=O)Nc3nccs3)C2=O)cc1", "displacement": 19.4},
      {"smiles": "CC(=O)Oc1cccc(/C=C2\\C=C(c3ccc(C)cc3)OC2=O)c1", "displacement": 7},
      {"smiles": "CCCCOc1ccccc1NC(=O)C(c1ccccc1)c1ccccc1", "displacement": -16.9},
      {"smiles": "COc1ccc(/C=C2\\SC(=S)N(c3ccc(F)cc3)C2=O)cc1OC", "displacement": 105},
      {"smiles": "Cc1oc2c(CN3CCCC3)c(O)ccc2c(=O)c1-c1nc2ccccc2s1", "displacement": 12.7},
      {"smiles": "O=C1c2cccc3cccc(c23)C(=O)N1Nc1ccc([N+](=O)[O-])cc1", "displacement": 3.8},
      {"smiles": "O=Cc1cc(Br)ccc1OCc1c(F)cccc1Cl", "displacement": 0.3},
      {"smiles": "Cc1cc(-n2c(C)cc(C=O)c2C)ccc1I", "displacement": -15.5},
      {"smiles": "CCOC(=O)c1c(NC(=O)COc2c(C)cc(C)cc2C)sc(C(=O)Nc2ccccc2)c1C", "displacement": 13.1},
      {"smiles": "COc1cccc(NC(=O)CCN2C(=O)/C(=C/c3ccc(C)cc3)SC2=S)c1", "displacement": 39.1},
      {"smiles": "CCOc1cc(/C=C2/C(=O)NC(=O)N(c3ccc(OC)cc3)C2=O)ccc1OCCOc1ccc([N+](=O)[O-])cc1", "displacement": -0.9},
      {"smiles": "COc1cc(-c2csc(N)n2)ccc1O", "displacement": 15.6},
      {"smiles": "Cc1ccc2oc(-c3cccc(NC(=O)/C=C/c4cccc([N+](=O)[O-])c4)c3C)nc2c1", "displacement": -24.7},
      {"smiles": "COc1ccc(/C=C2\\SC(=S)N(CCC(=O)Nc3ccccc3C)C2=O)cc1OC", "displacement": 15.4},
      {"smiles": "COc1cccc2c1NC(c1ccccc1Br)C1CC=CC21", "note": "(configuration not stated)", "displacement": -4.2},
      {"smiles": "O=[N+]([O-])c1ccc(-n2ncnc2-c2ccc(F)cc2)cc1", "displacement": 10.5},
      {"smiles": "O=C1NC(=S)N/C1=C/c1ccc(N2CCOCC2)cc1", "displacement": 94.5},
      {"smiles": "CS(=O)(=O)N(Cc1ccc(Cl)cc1)c1ccc(C(=O)NCc2ccco2)cc1", "displacement": -14.6},
      {"smiles": "O=c1c(-c2ccccc2)[n+]([O-])c2ccccc2n1O", "displacement": 21.7},
      {"smiles": "CC(C)(C)c1ccc(OCCn2cc(/C=C3/SC(=S)NC3=O)c3ccccc32)cc1", "displacement": 15.2}
    ]}
  ]
}
